Results reported in PubChem BioAssay.
Measured potencies and affinities stand elsewhere. Results filed as inconclusive are left out. Activity calls are given as the source filed them. Unless noted, the rule behind the calls is not given here.

Columns and labels:
[1] = RMG-1 ovarian cancer cell viability loss – cherry-pick, dose response (AID 687029;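 active = signal drop whose fitted half-maximal concentration is at most twice the top valid dose, in every test run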;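 note: cells exposed to compound for 96 hours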)
[2] = CMV-driven luciferase expression suppression in HEK293 – cell-based, luminescence, dry powder, counter-screen for Pax8 inhibitor project, dose response (AID 743020;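 active = signal-lowering compounds whose fitted half-maximal concentration is at or below twice the top tested dose in every run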;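 note: HEK293 cells stably expressing the CMV luciferase reporter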)
[3] = general cell-killing toxicity readout – plate reader, dry powder samples, cytotoxicity control for PAX8 inhibitor project, dose response (AID 743021)

Measured: outcome

CNc1ccc(Br)cc(C(=O)/C=C/c2cc(OC)ccc2OC)c1=O
inactive: all assays above

O[C@@H]1[C@@H](O)C=C2CCN3Cc4cc5c(cc4[C@H]1C23)OCO5 (stereo partly specified)
inactive: all assays above

COc1cc(NC(=O)c2ccc([N+](=O)[O-])o2)ccc1NC(=O)c1ccco1
inactive: all assays above

Cn1nnnc1Sc1ncnc2scc(-c3ccc([N+](=O)[O-])cc3)c12
inactive: all assays above

C=C1C(=O)O[C@@H]2[C@H]1[C@@H](OC(=O)/C(C)=C/C)C/C(C)=C\C(=O)/C=C(\C)[C@@H]2O
inactive: all assays above

O=C(N/N=C/c1c[nH]c2ccccc12)c1[nH]c2ccc(Br)cc2c1-c1ccccc1
inactive: all assays above

CC1=CC(=O)C(C(C)C)=C/C1=N/OS(=O)(=O)c1ccccc1
inactive: all assays above

CCn1c2ccccc2c2cc(NC(=O)c3cc(OC)cc(OC)c3)ccc21
inactive: all assays above

C=C1CC(COc2ccc3c(C)c(Cl)c(=O)oc3c2)(c2ccccc2)OC1=O (stereo unspecified)
inactive: all assays above

CCCOc1ccc2[nH]c(C(=O)N/N=C/c3cc(OC)c(OC)c(OC)c3)cc2c1
inactive: all assays above

CSc1ccc(COC(=O)c2cc([N+](=O)[O-])ccc2N2CCOCC2)cc1
inactive: all assays above

O=C(NC(Nc1nc2ccc([N+](=O)[O-])cc2s1)(C(F)(F)F)C(F)(F)F)c1cccnc1
inactive: all assays above
